# Only some compounds are listed: those with a hit (about 2.3% of all), similar ones and a draw of the others.
# ADAM17 inh – inhibitors of human ADAM17; P78536; recombinant ADAM17, EDANS/DABCYL FRET peptide cleavage; inhibition, % at 6.95 µM; hit rate 0.83% among 370,000;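 active = inhibition above the mean of compounds lying between control limits plus 3 SD, set per campaign, cut at about 8.5% in these data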;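 note: 0% = DMSO-only wells as the low control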
# ADAM10 inh – inhibitors of human ADAM10; recombinant ADAM10, EDANS/DABCYL FRET peptide cleavage, 3 h; O14672; hit rate 0.62% among 370,000; inhibition, % at 7 µM; AID 720582;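 active = inhibition above a per-campaign cutoff equal to the mean of compounds falling between control-based bounds plus 3 SD, cut at about 20% in these data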;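 note: 0% = DMSO wells while the 100% control is not disclosed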
# Target sequence (O14672 214-748 limits assumed): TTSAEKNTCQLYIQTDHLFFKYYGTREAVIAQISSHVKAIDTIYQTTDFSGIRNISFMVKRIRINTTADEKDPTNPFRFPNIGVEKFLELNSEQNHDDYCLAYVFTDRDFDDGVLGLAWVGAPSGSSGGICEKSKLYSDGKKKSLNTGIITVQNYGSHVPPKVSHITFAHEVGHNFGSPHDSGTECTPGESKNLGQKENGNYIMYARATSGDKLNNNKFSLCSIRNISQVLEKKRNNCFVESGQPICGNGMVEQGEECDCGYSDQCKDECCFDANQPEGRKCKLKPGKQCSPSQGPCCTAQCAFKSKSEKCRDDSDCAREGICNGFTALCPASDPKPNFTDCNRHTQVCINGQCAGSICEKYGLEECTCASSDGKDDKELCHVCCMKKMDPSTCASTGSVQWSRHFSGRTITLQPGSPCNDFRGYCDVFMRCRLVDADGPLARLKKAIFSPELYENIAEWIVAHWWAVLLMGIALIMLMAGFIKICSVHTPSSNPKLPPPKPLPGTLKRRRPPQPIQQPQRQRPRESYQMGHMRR
# KLK7 zymogen act – proKLK7 (human) activation, primary screen | purified proKLK7, EDANS-DABCYL substrate fluorescence; 100% is mature enzyme control, 0% vehicle | hit rate 0.9% among 370,000 | P49862 | activation, % at 7 µM | AID 652039;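 active = activation above the mean of all tested compounds plus 3 SD, computed per campaign excluding outliers beyond control limits, cut at about 13% in these data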
# V-ATPase pH – alters yeast V-ATPase proton transport. S. cerevisiae, pHLuorin cytosolic pH fluorescence. response, % at 10 µM. hit rate 0.37% among 350,000; in the data active = response mostly above about 7.3%, no sharp cut-off; inactive = mostly below about 5.4%; note: actives read high
# KLK7 act conf – proKLK7 activation, confirmation. shares compounds with KLK7 zymogen act. purified proKLK7, EDANS-DABCYL substrate fluorescence; scaled: vehicle 0, mature enzyme 100. activation, % at 7 µM. hit rate 68% among 3,200;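 active = activation, as change over the incubation, above the mean of all tested compounds plus 3 SD, cut at about 13% in these data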
# EDANS-DABCYL int – fluorescence interference counter-screen for KLK7 activators. EDANS-DABCYL substrate fluorescence interference, no enzyme, 4 h; solvent 0%, active enzyme control 100%. hit rate 80% among 3,200. activation, % at 7 µM. shares compounds with KLK7 zymogen act;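 active = activation above the all-compound mean plus 3 SD, ignoring values outside control-based bounds, cut at about 4.8% in these data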;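 note: value is the 4 h activation minus the activation read at time zero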
# EDANS interf – EDANS fluorescence interference in dose response, no enzyme; shares compounds with KLK7 zymogen act; EDANS-DABCYL peptide fluorescence interference; EC50, µM; hit rate 20% among 250; AID 720493;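 active = compounds that raise the fluorescence signal in this interference counterscreen, with EC50 at or below 10 µM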;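 note: intact quenched peptide substrate alone read at 355 nm excitation and 520 nm emission; signal is fluorescence gain from T0 to T4 after four hours at room temperature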
# * = called active by the depositor; i = inactive; nt = not tested or not shown.
SMILES,ADAM17 inh,ADAM10 inh,KLK7 zymogen act,V-ATPase pH,KLK7 act conf,EDANS-DABCYL int,others
O=C(O)CCc1nc2ccccc2n(CCc2ccccc2)c1=O,-43.0,-122.6,1.3,5.5,nt,nt,
CCn1c(=O)c2cc(C(=O)NCCC(C)C)sc2c2ccccc21,-32.1,-81.6,-2.2,0.4,nt,nt,
CC(=O)C1(C(=O)NC2CCCC2)CC(c2ccccc2C(F)(F)F)=NO1 (stereo unspecified),-2.0,-3.1,0.2,nt,nt,nt,
O=C(O)CNS(=O)(=O)c1ccc2c3c(cccc13)C(=O)N2,-214.3,i,59.5*,-0.9,72.9*,72.7*,
CN(C(=O)[C@@H](Cc1ccccc1)NC(=O)[C@H]1O[C@@H](n2ccc(=O)[nH]c2=O)[C@H](O)[C@@H]1O)C1CCCCC1,-4.1,-16.6,0.0,nt,nt,nt,
Cc1cc(O)ccc1NS(=O)(=O)c1ccc2c3c(cccc13)C(=O)N2,-5.5,-21.8,80.7*,-2.8,85.6*,98.2*,
Cc1ccccc1C=Nc1ccccc1C(N)=O,-318.8,i,18.0*,2.1,28.0*,28.5*,
COc1ccc(CCC(=O)NNC(=O)Nc2cccc(Cl)c2)cc1,-2.6,-5.9,-0.2,-0.6,nt,nt,
Cn1cccc1Cc1nnc(SCC(=O)NC2CCCC2)n1-c1ccc(F)cc1,-1.8,-5.6,1.0,1.4,nt,nt,
COc1cc(/C=C/c2cc[n+](C)cc2)ccc1OCC(=O)Nc1ccccc1,-15.6,-42.5,24.3*,5.6,27.8*,24.8*,
CCOC(=O)c1ccc(N2C(=O)c3n[nH]c(C)c3C2c2ccc(OC)cc2)cc1 (stereo unspecified),-1.5,7.3,0.3,3.5,nt,nt,
CC(C)C(NS(=O)(=O)c1ccc2c3c(cccc13)C(=O)N2)C(=O)O (stereo unspecified),-171.7,i,24.8*,1.4,23.1*,33.2*,
CCn1c(=O)c2cc(C(=O)NCCCOC)sc2c2ccccc21,-92.8,-260.9,15.4*,3.6,-10.5,-14.2,
Brc1ccc(-c2csc(N3CCC(c4nn[nH]n4)CC3)n2)cc1,-1.7,6.3,nt,nt,nt,nt,
CCCN(CCC)CCCNC(=O)c1cc2c(=O)n(CC)c3ccccc3c2s1,-218.8,i,18.8*,1.0,-8.2,-11.6,
COc1ccc(CCNC(=O)Nc2ccc3c(c2)c(=O)n(C)n3Cc2ccc(F)cc2)cc1OC,-386.5,i,11.5,nt,nt,nt,
CNc1cncc(-c2ccc(F)cc2F)n1,i,i,13.9*,nt,19.8*,49.5*,
CCC(=O)N(c1nnc(SCC(=O)Nc2ccc(N3CCOCC3)cc2)s1)C1CC1,0.4,-2.3,-0.1,7.3,nt,nt,
COc1ccc(-c2c(C)oc3c(CN4CCN(C)CC4)c(O)ccc3c2=O)cc1,i,i,58.9*,0.0,40.2*,49.6*,
Cc1cc(C)c2c(N)c(C(=O)Nc3c(C)n(C)n(-c4ccccc4)c3=O)sc2n1,-12.6,-123.2,1.9,-0.9,nt,nt,
COc1ccc(C2=NCCc3cc(OC)c(OC)cc32)cc1OC,-8.6,-22.8,16.6*,-0.1,-0.7,11.3*,
Cc1ccc(NC(=O)OC2CC3CC2[C@H]2CCCCN2C3)cc1 (stereo partly specified),-3.6,-4.3,0.3,nt,nt,nt,
CNS(=O)(=O)c1cc(S(=O)(=O)NC)c2cccc3c2c1NC3=O,-197.5,i,20.9*,2.8,20.8*,20.7*,
COc1ccc(OC)c(/C=N/NC(=O)c2cc[n+](CC(=O)c3ccccc3)cc2)c1,-3.0,-5.1,30.9*,1.3,63.3*,64.8*,
Cc1cc(C)c2c(N)c(C(=O)NN3CC(=O)N(c4cccc(Cl)c4)CC3=O)sc2n1,-47.5,-140.9,13.2*,-1.1,4.7,-3.0,
SMILES,ADAM17 inh,ADAM10 inh,KLK7 zymogen act,V-ATPase pH,KLK7 act conf,EDANS-DABCYL int,others
O=C1Nc2ccc(S(=O)(=O)N(CCO)CCO)c3cccc1c23,-219.3,i,44.6*,-0.9,42.1*,50.4*,
Cc1cc(=O)oc2cc(OC(=O)c3nn(C(C)C)c(=O)c4ccccc34)ccc12,i,i,45.7*,0.8,69.8*,79.0*,
C=CCn1c(SCC(=O)O)nnc1-c1ccco1,-1.9,-0.6,-0.4,nt,nt,nt,
COc1ccc(NC(=O)N(C)[C@H]2C[C@H]3c4[nH]c5ccccc5c4CCN3C(=O)[C@H]2[C@H](C)O)cc1,i,i,87.5*,2.1,8.5,9.5*,
O=C(NCc1cccnc1)c1cccn2c(=O)c3sccc3nc12,-75.8,-271.2,19.1*,-0.2,67.2*,73.7*,
Nc1[nH]c(C(=O)c2ccccc2)c(-c2ccc(F)cc2)c1C(=O)c1c[nH]c2ccccc12,5.1,-10.5,-0.5,nt,nt,nt,
COc1ccc(OC)c2c1C(=O)CC2C (stereo unspecified),-334.3,i,43.0*,-3.2,49.3*,49.4*,
C=CCN1[C@H](CC(C)C)COc2cc(F)ccc2S1(=O)=O,-3.2,0.0,-0.7,nt,nt,nt,
CNc1cncc(-c2ccc(CN3CCOCC3)cc2)n1,i,i,82.4*,nt,67.4*,77.9*,
COc1ccc2ccccc2c1C=NNC(=O)c1cc(-c2ccc(C)c(C)c2)n[nH]1,-5.8,-16.8,48.6*,nt,21.7*,15.1*,EDANS interf=>69.5
COc1ccc(-c2cn3cccnc3n2)cc1Br,i,i,31.8*,0.0,78.8*,75.3*,
COC(=O)C1=C(C)N(Cc2cccc(C(F)(F)F)c2)C(=NCc2ccc(OC)cc2)NC1c1ccc(F)cc1 (stereo unspecified),-0.2,2.1,-0.3,nt,nt,nt,
N=c1c(C(=O)NCC2CCCO2)cc2c(=O)n3ccccc3nc2n1Cc1ccccc1 (stereo unspecified),i,i,118.0*,-48.2,23.7*,22.8*,
O=C(Nc1cccc(C(F)(F)F)c1)c1cccnc1N1CCN(CCO)CC1,-0.8,-0.6,-0.2,-5.5,nt,nt,
CC(C)(C)S(=O)N1C[C@@H]2CC(=O)C=C2[C@H]1CCO (stereo partly specified),-4.5,-13.2,0.0,nt,nt,nt,
CC(C)C1Oc2cc3oc(=O)ccc3cc2C1=O (stereo unspecified),i,i,35.1*,-4.2,29.0*,27.1*,
CCOC(=O)c1ccc(NC(=O)c2ccc(NC(=O)c3ccccc3)cc2)cc1,-5.4,-7.8,-0.3,0.8,nt,nt,
Clc1ccc(N2CCN(c3ccnc(Cl)n3)CC2)cc1,1.9,1.5,0.6,-0.5,nt,nt,
O=C(NC1=NCCS1)c1cc(-c2cccs2)nc2ccccc12,-210.4,i,34.7*,2.8,-27.7,-14.1,
CCOC(=O)c1cnc2c(C)cccc2c1NCc1ccco1,-12.4,-35.6,0.3,2.2,nt,nt,
Cc1cc(C)c2c(N)c(C(=O)NN3CC(=O)N(c4ccccc4)CC3=O)sc2n1,-287.7,i,109.2*,2.7,32.0*,38.1*,

# Compound activity: PubChem, several laboratories
